# Source: the supplement of paper PMC9948646
# System: gramicidin D channels in DC22:1PC lipid vesicles (bilayer-modifying potency)
# Test: initial Tl+ fluorescence quench rate relative to no-drug control (NormRate, gramicidin monomer-dimer shift) (ratio (fold of control)); higher = stronger bilayer-modifying effect (equilibrium shifted toward conducting dimers), active = 1.5 or more
# Conditions: 10 µM; lipid concentration 50 µM; temperature: 25 °C
# Procedure: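 Stopped-flow fluorescence quench assay: ANTS-loaded DC22:1PC large unilamellar vesicles doped with gramicidin D (1:2000), 50 µM lipid, equilibrated 10 min with 10 µM drug (0.1% DMSO), mixed with Tl+ quench buffer at 25°C. Initial quench rate (Tl+ influx) was fitted with a modified stretched exponential and normalised to the no-drug control rate (NormRate); duplicates from two independent LUV preparations (triplicates for 7 drugs).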
row,SMILES,initial Tl+ fluorescence quench rate
1,CC(=O)Oc1ccccc1C(=O)Nc1ncc([N+](=O)[O-])s1,1.05 (inactive)
2,COc1ccc(-c2cnc3ccc(NCc4ccc(S(N)(=O)=O)cc4)nn23)cn1,1.24 (inactive)
3,COc1ccc(-c2cncc3ccc(C(=O)NCCCn4ccnc4)nc23)cc1,1.03 (inactive)
4,CC(C)(C)OC(=O)N1CCN(c2cc(-c3ccc(Oc4ccccc4)cc3)n[nH]2)CC1,3.47 (active)
5,COc1ccc(CN2CCOc3ccc([C@@](C)(O)CN(C)C)cc3C2)cc1C,1.2 (inactive)
6,O=C(Nc1ccc(F)c(-c2nc3cc(-c4ccccc4)cnc3[nH]2)c1)N1CCCC1,1.72 (active)
7,Cc1nn2c(O)c3c(nc2c1-c1ccc(F)cc1)CCCC3,1.07 (inactive)
8,CN(C(=O)c1cc2c(-c3cncnc3)cccc2[nH]1)c1ccccc1,1.12 (inactive)
9,Cn1ccnc1CNCCS(=O)(=O)c1cccc(Nc2ccc(-c3cccc(F)c3)cn2)c1,2.38 (active)
10,CS(=O)(=O)N1CCC(Cn2nc(Cc3cccc4ccccc34)c3c(N)ncnc32)CC1,1.47 (inactive)
11,Cc1ccc2[nH]c3c(NCCN(C)C)ncnc3c2c1,1.05 (inactive)
12,Cc1nc(-c2ccccn2)nc(NCCc2ccc(S(C)(=O)=O)cc2)c1Cl,1.13 (inactive)
13,CCc1ccc([C@@H]2C[C@H](C(F)(F)F)n3ncc(C(=O)NCc4ccc(OC)cc4)c3N2)cc1,4.55 (active)
14,COC(=O)c1ccc(F)cc1NS(=O)(=O)c1cccc(-c2cnn(Cc3ccccc3)c2)c1,1.25 (inactive)
15,COc1ccc(-c2nc(-c3cccc(NC(=O)Cc4ccc(F)cc4)c3)no2)cc1OC,1.47 (inactive)
16,N#Cc1nc(-c2ccccc2)oc1S(=O)(=O)c1ccc(Cl)cc1,1.12 (inactive)
17,CCOC(=O)c1noc(N)c1-c1ccccc1,1.03 (inactive)
18,[H]/N=C(\N)N[C@H]1[C@@H](O)[C@@H](O)[C@H](O[C@H]2O[C@H](C)[C@](O)(C=O)[C@H]2O[C@H]2O[C@@H](CO)[C@@H](O)[C@@H](O)[C@@H]2NC)[C@@H](N/C(N)=N/[H])[C@H]1O,1.05 (inactive)
19,COc1ccc(Oc2ccc([C@@H](C)N(C)c3ncc4c(N)nc(N)nc4n3)cc2)cc1,3.36 (active)

row,SMILES,initial Tl+ fluorescence quench rate
1,CC(C)c1ncc(-c2ccncc2)c([C@H]2CC[C@H](CNC(=O)c3cccnc3)CC2)n1,1.02 (inactive)
2,CNC(=O)c1cc(S(=O)(=O)N2CCN(c3ccccn3)CC2)cs1,1.07 (inactive)
3,Cc1ccc(NC(=O)c2cc(S(=O)(=O)NC(C)(C)C)ccc2C)nc1,1.21 (inactive)
4,O=C1N(Cc2cc3ccccc3s2)C[C@H]2CN(Cc3ccccc3)CCN12,2.35 (active)
5,COc1cccc(-n2nnnc2S(C)(=O)=O)c1,1.06 (inactive)
6,Cc1nn2c(=O)c3c([nH]c2c1-c1ccc(Cl)cc1)CCCC3,1.13 (inactive)
7,Nc1ccc(C(=O)Nc2ccc(-c3nc4ccccc4o3)cc2)cc1,1.1 (inactive)
8,COC(=O)C1=C(C)NC(C)=C(C(=O)OC(C)C)[C@@H]1c1cccc2nonc12,1.33 (inactive)
9,O=C(CN1CCOCC1)Nc1ccc2ncnc(Nc3ccc(OCc4cccc(F)c4)c(Cl)c3)c2c1,6.71 (active)
10,COc1ccc(O[C@H](C)C(=O)Nc2ccc(Cl)cc2C)cc1,1.05 (inactive)
11,C[C@@H]1[C@H](O)[C@@H](C)/C=C/C=C/C=C/C=C/C=C/C=C/C=C/[C@H](O[C@@H]2O[C@H](C)[C@@H](O)[C@H](N)[C@@H]2O)C[C@@H]2O[C@](O)(C[C@@H](O)C[C@@H](O)[C@H](O)CC[C@@H](O)C[C@@H](O)CC(=O)O[C@H]1C)C[C@H](O)[C@H]2C(=O)O,1.03 (inactive)
12,CCOc1ccc(-c2nc(NC(=O)CS(=O)(=O)c3ccccc3)sc2C)cc1,3.58 (active)
13,COC(=O)c1c(NC(=O)c2cc3ccccc3oc2=O)sc2c1CCN(Cc1ccccc1)C2,1.04 (inactive)
14,CC(=O)Nc1ccc(-c2noc(C[C@@H]3CCCN(Cc4cccc(F)c4C)C3)n2)cc1,1.29 (inactive)
15,O=C(Cn1ccnc1[N+](=O)[O-])NCc1ccccc1,1.01 (inactive)
16,O=C(NCc1nnc2n1CCCCC2)c1ccc(-c2ccc(F)cc2)o1,1.08 (inactive)
17,Cc1[nH]c2cc(F)cc(F)c2c(=O)c1-c1ccc(Oc2ccc(OC(F)(F)F)cc2)cc1,1.11 (inactive)
18,CC1=NN(c2nc3ccccc3s2)C(=O)[C@@H]1Cc1cccc2ccccc12,2.18 (active)
